# Measurements as given in the supplement of paper PMC8728848.
# The entries come from a sample that favours the strongest signals as a whole.
# Legend:
# Experiment in all cases: glycan array binding signal (z-score within array); higher = stronger binding
# Conditions in all cases: glycan notation: IUPAC condensed, linker removed
# [1] = molecular target: Fuc(a1-2)Gal
# Summary of the method: (§1)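 The binding signal is a Z-score computed within each array and averaged over linkers. Arrays of the same protein sequence at different concentrations or buffers were also averaged together. Data originate from 3228 arrays in the Consortium for Functional Glycomics database, kept only where the protein sequence was available.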
# [2] = molecular target: Fuc(a1-2)Gal(b1-3)GalNAc(b1-3)Gal(a1-4)Gal(b1-4)Glc
# Summary of the method: as §1
# [3] = molecular target: Fuc(a1-2)Gal(b1-3)[Fuc(a1-4)]GlcNAc(b1-2)Man(a1-3)[Fuc(a1-2)Gal(b1-3)[Fuc(a1-4)]GlcNAc(b1-2)Man(a1-6)]Man(b1-4)GlcNAc(b1-4)GlcNAc
# Summary of the method: as §1
# [4] = molecular target: Fuc(a1-2)Gal(b1-4)GlcNAc(b1-2)Man
# Summary of the method: as §1
# [5] = molecular target: Fuc(a1-2)Gal(b1-4)GlcNAc(b1-2)[Fuc(a1-2)Gal(b1-4)GlcNAc(b1-4)]Man(a1-3)[Fuc(a1-2)Gal(b1-4)GlcNAc(b1-2)Man(a1-6)]Man(b1-4)GlcNAc(b1-4)GlcNAc
# Summary of the method: as §1
# [6] = molecular target: Fuc(a1-2)Gal(b1-4)[Fuc(a1-3)]GlcNAc(b1-2)Man(a1-6)[Fuc(a1-2)Gal(b1-4)[Fuc(a1-3)]GlcNAc(b1-2)Man(a1-3)]Man(b1-4)GlcNAc(b1-4)[Fuc(a1-6)]GlcNAc
# Summary of the method: as §1
# [7] = molecular target: Fuc(a1-2)Gal(b1-4)[Fuc(a1-3)]GlcNAc(b1-2)[Fuc(a1-2)Gal(b1-4)[Fuc(a1-3)]GlcNAc(b1-4)]Man(a1-3)[Fuc(a1-2)Gal(b1-4)[Fuc(a1-3)]GlcNAc(b1-2)Man(a1-6)]Man(b1-4)GlcNAc(b1-4)GlcNAc
# Summary of the method: as §1
# [8] = molecular target: Fuc(a1-2)[Gal(a1-3)]Gal(b1-4)[Fuc(a1-3)]GlcNAc
# Summary of the method: as §1
# [9] = molecular target: Gal(a1-3)Gal(b1-3)GlcNAc(b1-2)Man(a1-3)[Gal(a1-3)Gal(b1-3)GlcNAc(b1-2)Man(a1-6)]Man(b1-4)GlcNAc(b1-4)GlcNAc
# Summary of the method: as §1
# [10] = molecular target: Gal(a1-3)Gal(b1-4)[Fuc(a1-3)]GlcNAc(b1-2)Man(a1-3)[Gal(a1-3)Gal(b1-4)[Fuc(a1-3)]GlcNAc(b1-2)Man(a1-6)]Man(b1-4)GlcNAc(b1-4)GlcNAc
# Summary of the method: as §1
# [11] = molecular target: Gal(a1-4)Gal(b1-4)GlcNAc(b1-2)Man(a1-3)[Gal(a1-4)Gal(b1-4)GlcNAc(b1-2)Man(a1-6)]Man(b1-4)GlcNAc(b1-4)GlcNAc
# Summary of the method: as §1
# [12] = molecular target: Gal(a1-4)GlcNAc
# Summary of the method: as §1
# [13] = molecular target: Gal(b1-3)GlcNAc(b1-2)Man(a1-3)[Gal(b1-3)GlcNAc(b1-2)Man(a1-6)]Man(b1-4)GlcNAc(b1-4)GlcNAc
# Summary of the method: as §1
# [14] = molecular target: Gal(b1-3)GlcNAc(b1-2)Man(a1-3)[GlcNAc(b1-4)][Gal(b1-3)GlcNAc(b1-2)Man(a1-6)]Man(b1-4)GlcNAc(b1-4)GlcNAc
# Summary of the method: as §1
# [15] = molecular target: Gal(b1-3)GlcNAc(b1-2)[Gal(b1-3)GlcNAc(b1-6)]Man(a1-6)[Gal(b1-3)GlcNAc(b1-2)Man(a1-3)]Man(b1-4)GlcNAc(b1-4)GlcNAc
# Summary of the method: as §1
# [16] = molecular target: Gal(b1-3)GlcNAc(b1-3)Gal(b1-4)Glc
# Summary of the method: as §1
# [17] = molecular target: Gal(b1-3)GlcNAc(b1-3)GalNAc
# Summary of the method: as §1
# [18] = molecular target: Gal(b1-3)[Fuc(a1-4)]GlcNAc(b1-2)Man(a1-3)[Gal(b1-3)[Fuc(a1-4)]GlcNAc(b1-2)Man(a1-6)]Man(b1-4)GlcNAc(b1-4)[Fuc(a1-6)]GlcNAc
# Summary of the method: as §1
# [19] = molecular target: Gal(b1-3)[Fuc(a1-4)]GlcNAc(b1-3)Gal(b1-4)[Fuc(a1-3)]GlcNAc
# Summary of the method: as §1
# [20] = molecular target: Gal(b1-3)[Fuc(a1-4)]GlcNAc(b1-6)GalNAc
# Summary of the method: as §1
# [21] = molecular target: Gal(b1-3)[Neu5Ac(a2-6)]GalNAc
# Summary of the method: as §1
# [22] = molecular target: Gal(b1-3)[Neu5Ac(b2-6)]GalNAc
# Summary of the method: as §1
# [23] = molecular target: Gal(b1-4)Glc
# Summary of the method: as §1
# [24] = molecular target: Gal(b1-4)GlcNAc(b1-3)Gal(b1-3)GlcNAc
# Summary of the method: as §1
# [25] = molecular target: Gal(b1-6)Gal
# Summary of the method: as §1
# [26] = molecular target: Gal3S6S(b1-4)GlcNAc
# Summary of the method: as §1
# [27] = molecular target: Gal6S(b1-4)GlcNAc
# Summary of the method: as §1
# [28] = molecular target: GalNAc(b1-3)Gal(a1-6)Gal(b1-4)Glc
# Summary of the method: as §1
# [29] = molecular target: GalNAc3S(b1-4)GlcNAc
# Summary of the method: as §1
# [30] = molecular target: Glc(a1-4)Glc
# Summary of the method: as §1
# [31] = molecular target: GlcA(b1-6)Gal
# Summary of the method: as §1
# [32] = molecular target: GlcNAc(a1-3)Gal(b1-4)GlcNAc
# Summary of the method: as §1
# [33] = molecular target: GlcNAc(a1-4)Gal(b1-4)GlcNAc(b1-3)Gal(b1-4)[Fuc(a1-3)]GlcNAc(b1-3)Gal(b1-4)[Fuc(a1-3)]GlcNAc
# Summary of the method: as §1
# [34] = molecular target: GlcNAc(b1-2)Gal(b1-3)GalNAc
# Summary of the method: as §1
# [35] = molecular target: GlcNAc(b1-2)[GlcNAc(b1-6)]Man(a1-6)[GlcNAc(b1-2)Man(a1-3)][GlcNAc(b1-4)]Man(b1-4)GlcNAc(b1-4)GlcNAc
# Summary of the method: as §1
# [36] = molecular target: Man(a1-2)Man(a1-2)Man(a1-3)Man
# Summary of the method: as §1
# [37] = molecular target: Man(a1-2)Man(a1-6)[Man(a1-3)]Man(a1-6)[Man(a1-2)Man(a1-2)Man(a1-3)]Man
# Summary of the method: as §1
# [38] = molecular target: Man(a1-3)[Man(a1-6)]Man(a1-6)[Man(a1-3)]Man
# Summary of the method: as §1
# [39] = molecular target: Man(a1-6)Man
# Summary of the method: as §1
# [40] = molecular target: Neu5Ac(a2-6)Gal(b1-4)GlcNAc(b1-2)Man(a1-3)[GlcNAc(b1-2)Man(a1-6)]Man(b1-4)GlcNAc(b1-4)GlcNAc
# Summary of the method: as §1
# [41] = molecular target: Neu5Ac(a2-6)Gal(b1-4)GlcNAc(b1-2)Man(a1-6)[Gal(b1-4)GlcNAc(b1-2)Man(a1-3)]Man(b1-4)GlcNAc(b1-4)GlcNAc
# Summary of the method: as §1
# [42] = molecular target: Neu5Ac(a2-6)Gal(b1-4)GlcNAc(b1-2)Man(a1-6)[GlcNAc(b1-2)Man(a1-3)]Man(b1-4)GlcNAc(b1-4)GlcNAc
# Summary of the method: as §1
# [43] = molecular target: Neu5Ac(a2-6)Gal(b1-4)GlcNAc(b1-3)Gal(b1-4)[Fuc(a1-3)]GlcNAc(b1-3)Gal(b1-4)[Fuc(a1-3)]GlcNAc
# Summary of the method: as §1
# [44] = molecular target: Neu5Ac(a2-6)GalNAc
# Summary of the method: as §1
# [45] = molecular target: Neu5Ac(a2-6)GlcNAc(b1-4)GlcNAc(b1-4)GlcNAc
# Summary of the method: as §1
# [46] = molecular target: Neu5Ac(a2-8)Neu5Ac(a2-8)Neu5Ac(a2-3)[GalNAc(b1-4)]Gal(b1-4)Glc
# Summary of the method: as §1
binder,measurement,setting,value
CALR truncated at D342 (Homo sapiens) (protein) EPAVYFKEQFLDGDGWTSRWIESKHKSDFGKFVLSSGKFYGDEEKDKGLQTSQDARFYALSASFEPFSNKGQTLVVQFTVKHEQNIDCGGGYVKLFPNSLDQTDMHGDSEYNIMFGPDICGPGTKKVHVIFNYKGKNVLINKDIRCKDDEFTHLYTLIVRPDNTYEVKIDNSQVESGSLEDDWDFLPPKKIKDPDASKPEDWDERAKIDDPTDSKPEDWDKPEHIPDPDAKKPEDWDEEMDGEWEPPVIQNPEYKGEWKPRQIDNPDYKGTWIHPEIDNPEYSPDPSIYAYDNFGVLGLDLWQVKSGTIFDNFLITNDEAYAEEFGNETWGVTKAAEKQMKD,glycan array binding signal (z-score),[1],-0.171
same,glycan array binding signal (z-score),[2],-0.373
same,glycan array binding signal (z-score),[3],3.18
same,glycan array binding signal (z-score),[4],-1.98
same,glycan array binding signal (z-score),[5],2.76
same,glycan array binding signal (z-score),[6],1.04
same,glycan array binding signal (z-score),[7],2.8
same,glycan array binding signal (z-score),[8],-0.484
same,glycan array binding signal (z-score),[9],0.21
same,glycan array binding signal (z-score),[10],2.73
same,glycan array binding signal (z-score),[11],0.225
same,glycan array binding signal (z-score),[12],4.99
same,glycan array binding signal (z-score),[13],-0.863
same,glycan array binding signal (z-score),[14],-0.281
same,glycan array binding signal (z-score),[15],3.33
same,glycan array binding signal (z-score),[16],-0.183
same,glycan array binding signal (z-score),[17],-0.05
same,glycan array binding signal (z-score),[18],1.24
same,glycan array binding signal (z-score),[19],4.2
same,glycan array binding signal (z-score),[20],0.999
same,glycan array binding signal (z-score),[21],-0.241
same,glycan array binding signal (z-score),[22],0.075
same,glycan array binding signal (z-score),[23],-0.137
same,glycan array binding signal (z-score),[24],0.662
same,glycan array binding signal (z-score),[25],0.132
same,glycan array binding signal (z-score),[26],0.029
same,glycan array binding signal (z-score),[27],-1.33
same,glycan array binding signal (z-score),[28],-0.627
same,glycan array binding signal (z-score),[29],1.07
same,glycan array binding signal (z-score),[30],-0.124
same,glycan array binding signal (z-score),[31],1.96
same,glycan array binding signal (z-score),[32],-0.73
same,glycan array binding signal (z-score),[33],2.68
same,glycan array binding signal (z-score),[34],-0.975
same,glycan array binding signal (z-score),[35],-0.104
same,glycan array binding signal (z-score),[36],-0.176
same,glycan array binding signal (z-score),[37],3.6
same,glycan array binding signal (z-score),[38],-0.102
same,glycan array binding signal (z-score),[39],0.051
same,glycan array binding signal (z-score),[40],-0.321
same,glycan array binding signal (z-score),[41],3.22
same,glycan array binding signal (z-score),[42],-1.48
same,glycan array binding signal (z-score),[43],0.139
same,glycan array binding signal (z-score),[44],-0.893
same,glycan array binding signal (z-score),[45],0.867
same,glycan array binding signal (z-score),[46],-0.341
